Lamin A splicing – changes lamin A minigene splicing in HeLa cells | Potency, µM (highest dose often 46.1 µM), for inactives: at the top dose ratio change, negative = inhibition, most hits filed as inhibitors | 0.01% of 200,000 active | AID 1487 | HeLa LMNA splicing GFP/RFP minigene ratio, 48 h; active = well fitted inhibition curve with a large enough effect in the signal ratio, with a control signal flat, not every such curve was filed as active; inconclusive = small, poorly fitted or top-dose-only effect, or effect the other way, or a change in a side signal; the % refers to the signal ratio; also: potency is read from the fitted curve at half-maximal effect
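S3 HeLa cells stably expressing lamin A-EGFP splicing minigene plus DsRed2, 600 cells/well, 48 h compound exposure at 37C. Laser-scanning cytometry; analysed as GFP (500-530 nm)/RFP (575-640 nm) total intensity ratio; 0.5% DMSO vehicle.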
PNC inhibitor – blocks assembly of the perinucleolar compartment | activity change (PNC), negative = inhibition, % at 10 µM | PC3M PTB-GFP, PNC prevalence imaging, 16 h; stronger effect = lower value | 3.1% of 140,000 active | AID 2417;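 active = readout at or below -70, meaning at least 70% loss of cells showing the perinucleolar compartment, a nuclear body marking cancer cells; inconclusive = readout between -30 and a set limit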;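 also: plate controls were DMSO wells for no effect and camptothecin positive control wells for full effect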
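Compounds are pinned in duplicate onto adhered PC3M cells stably expressing GFP-tagged PTB and incubated 16 h at 37 C. Cells are then fixed, nuclei stained with Hoechst, and PNC-positive cells counted.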
ALDH1A1 inh – blocks purified human ALDH1A1 activity; P00352; Purified ALDH1A1, NADH fluorescence, propionaldehyde substrate; Potency, µM (top dose mostly 75.3 µM), for the others: at the highest dose activity, negative = inhibition, hits mostly inhibitors; 7.3% of 220,000 active; AID 1030;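 also: potency is read from the fitted curve at half-maximal effect; plate controls were no enzyme wells and a reference inhibitor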
Target sequence (P00352 whole entry, looked up): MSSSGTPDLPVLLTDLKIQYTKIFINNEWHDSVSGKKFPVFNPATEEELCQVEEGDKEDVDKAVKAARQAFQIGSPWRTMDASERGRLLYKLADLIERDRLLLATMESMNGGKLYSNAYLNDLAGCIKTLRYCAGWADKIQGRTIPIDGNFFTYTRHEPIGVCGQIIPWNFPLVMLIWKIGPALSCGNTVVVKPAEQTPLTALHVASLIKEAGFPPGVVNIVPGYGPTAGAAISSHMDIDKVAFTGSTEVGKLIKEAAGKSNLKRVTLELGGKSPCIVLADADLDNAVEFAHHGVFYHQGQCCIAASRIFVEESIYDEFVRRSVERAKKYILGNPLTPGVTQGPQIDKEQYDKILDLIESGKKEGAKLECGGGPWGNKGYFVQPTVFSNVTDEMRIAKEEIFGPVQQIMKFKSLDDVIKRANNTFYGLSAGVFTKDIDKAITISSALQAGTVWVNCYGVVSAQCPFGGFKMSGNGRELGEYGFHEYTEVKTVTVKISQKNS
HPGD inh – HPGD (human) dehydrogenase inhibition; P15428; Potency, µM, for inactives: at the top dose activity change, negative = inhibition, actives largely listed as inhibitors; purified HPGD, NADH fluorescence kinetic, PGE2 substrate; 4.3% of 150,000 active; also: potency is read from the fitted curve at half-maximal effect
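20 nM HPGD preincubated 15 min at room temperature with compound in 50 mM Tris-HCl pH 8, 0.01% Tween 20. Started with 1 mM NAD+ and 30 uM prostaglandin E2; NADH fluorescence (360/450 nm) read 5 times over 30-s intervals, last minus first.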
ALOX12 inhib – blocks human 12-lipoxygenase activity; 0.12% of 150,000 active; purified 12-hLO, xylenol orange hydroperoxide absorbance; Potency, µM (series often up to 57.1 µM), for inactives: at the top dose activity change, negative = inhibition, actives largely listed as inhibitors; P18054; AID 1452; active = well fitted inhibition curve with a large enough effect; inconclusive = small, poorly fitted or top-dose-only effect; also: potency is read from the fitted curve at half-maximal effect; nearly all actives have a fitted effect of over 55% in size
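Purified human 12hLO (150 nM), preincubated 15 min with compound, then 40 uM arachidonic acid for 30 min, room temperature, Hepes pH 7.0 with 0.01% Triton X-100. Hydroperoxide detected by ferrous iron/xylenol orange; 573/405 nm absorbance ratio gives reaction progress.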
* = called active by the depositor; ? = inconclusive; . = not tested or not shown; [ ] = remark or other dose. Shown are actives, neighbours in structure and some others; about 10% of the full set was active somewhere. Unless noted, calls follow the shape of the dose curve; as a rule, active = well fitted inhibition curve with a large enough effect (not every such curve was filed as active); inconclusive = small, poorly fitted or top-dose-only effect, or another doubt; inactive = no such curve, though single readings can be large or run the other way. Unless noted, % is scaled to controls: 0 for no effect and ±100 for the full control effect.

SMILES	Lamin A splicing	PNC inhibitor	ALDH1A1 inh	HPGD inh	ALOX12 inhib
CCOC(=O)COC(=O)c1ccc(Oc2cc(C)nc(SC)n2)cc1	1%	31	10%	-6%	-6%
CCOC(=O)c1cc2c(C)n(-c3ccc(N(C)C)cc3)c(C)c2cc(C(=O)OCC)c1=O	10%	?	-6%	-7%	-3%
O=C(Cn1nc2c(cc1=O)CCCC2)NCc1ccc(Cl)cc1	-23%[46 µM]	.	.	.	.
S=c1[nH]nc(C2CCCCC2)n1/N=C/c1cccs1	5%	55	22µM*	13µM*	-7%
CC1=C(C#N)C(=O)NC(=O)/C1=C\c1ccc(-c2ccc(C)cc2[N+](=O)[O-])o1	4%[46 µM]	.	13µM*	.	.
Oc1ccc(C(=S)N2CCCCCC2)cc1	7%	15	?	?	4%
CCOC(=O)N1CCC(NC(=O)Cn2cc3c(n2)CCC(C)C3)CC1 (stereo unspecified)	-21%	150	1%	-10%	0%
Cc1ccc(-n2cnc3cc(C(=O)NC4CCCCCC4)ccc32)cc1Cl	-21%[46 µM]	.	.	.	.
CNc1nnc(-c2ccc(N(C)C)cc2)s1	-14%	-95*	?	?	-2%
Cn1c(SCC(=O)N/N=C/c2cccs2)nc2ccccc21	-3%	12	2%	-7%	-2%
CC(=O)Nc1ccccc1	-6%	.	8%	-7%	2%
CC1CCN(C(=O)c2ccc(SCc3ccccc3F)c([N+](=O)[O-])c2)CC1	-11%	15	?	25µM*	-8%
COc1cccc(CN(C)CC(=O)Nc2sc3c(c2C#N)CCC3)c1OC	?	.	25µM*	.	.
CC[C@@H](C)[C@@H](CO[C@@H](Cc1ccccc1)C(=O)N[C@@H](CCS(C)(=O)=O)C(=O)OC(C)C)NC[C@@H](N)CS	.	.	16µM*	.	.
CCOC(=O)/C=C(\C)N1N=C(c2ccccc2)CC1c1ccccc1 (stereo unspecified)	-11%[46 µM]	.	1µM*	.	.
CCN(CC)S(=O)(=O)c1cccc(C(=O)N2CC(O)CC2C(=O)OC)c1 (stereo unspecified)	-1%	-23	12%	0%	0%
CSc1ccc(C(=S)N2CCN(C)CC2)cc1	-19%	34	32µM*	28µM*	-2%
COC(=O)c1ccc(CSc2nnnn2-c2ccccc2)o1	1%	-14	7.1µM*	-21%	5%
CCc1ccc(NC(=O)CSC2=Nc3ccccc3C3=NC(CCC(=O)NCc4ccccc4)C(=O)N23)cc1 (stereo unspecified)	-2%[46 µM]	.	.	.	.
Cc1ccc(N2C(=O)C(CC(=O)Nc3cccc(F)c3)N(C3CC3)C2=O)cc1 (stereo unspecified)	.	.	20µM*	.	.
N#Cc1cccc(-c2ccc3ncnc(NCc4cccnc4)c3c2)c1	9%	.	?	?	2%
Cc1csc(NC(=O)c2ccc(C)c([N+](=O)[O-])c2)n1	?	-17	?	28µM*	-7%
CC(C)NC(=O)Cn1nnc(-c2ccc(Cl)cc2)n1	-2%	30	10µM*	.	-7%
CN(Cc1cccc(F)c1)C(=O)c1ccc(S(=O)(=O)C(F)F)cc1	11%	35	?	32µM*	-3%
CC1(C)CC(=O)C2=C(C1)NC(=O)CC2c1ccccc1F (stereo unspecified)	5%	29	-3%	-11%	-1%
O=C(CNC(=O)C(c1ccccc1)c1ccccc1)N/N=C/c1ccc(O)c([N+](=O)[O-])c1	?	64	13µM*	-15%	0%
O=C(O)C1Nc2c(O)cccc2C2C=CCC12 (stereo unspecified)	-6%	9	-3%	-29%	-21%
COc1ccc(S(=O)(=O)N(C)c2ccc(C(=O)NC3CCCC3)cc2)cc1	1%[46 µM]	.	-8%	.	.
O=C(Nc1ccc(F)cc1F)c1ccccc1-c1ccccc1	1%	-10	6%	.	-1%
